# Source: PMC4336329 (PLoS ONE, 2015)
# Out of some 310,000 compounds screened, about 14,000 (4.5%) showed an effect of 50% or more. Effects have a minus sign here. Only a selection was taken, and strong results are over-represented in it overall.
# Molecular target: human ether-à-go-go-related gene (hERG) potassium channel (human, UniProt Q12809)
# Assay: primary screen, population patch clamp on CHO cells stably expressing hERG; higher = less effect of the substance
# 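Further: peak tail current of the secondary pulse compared with the same well before compound.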
# Chain of human ether-à-go-go-related gene (hERG) potassium channel (Q12809 whole entry, looked up): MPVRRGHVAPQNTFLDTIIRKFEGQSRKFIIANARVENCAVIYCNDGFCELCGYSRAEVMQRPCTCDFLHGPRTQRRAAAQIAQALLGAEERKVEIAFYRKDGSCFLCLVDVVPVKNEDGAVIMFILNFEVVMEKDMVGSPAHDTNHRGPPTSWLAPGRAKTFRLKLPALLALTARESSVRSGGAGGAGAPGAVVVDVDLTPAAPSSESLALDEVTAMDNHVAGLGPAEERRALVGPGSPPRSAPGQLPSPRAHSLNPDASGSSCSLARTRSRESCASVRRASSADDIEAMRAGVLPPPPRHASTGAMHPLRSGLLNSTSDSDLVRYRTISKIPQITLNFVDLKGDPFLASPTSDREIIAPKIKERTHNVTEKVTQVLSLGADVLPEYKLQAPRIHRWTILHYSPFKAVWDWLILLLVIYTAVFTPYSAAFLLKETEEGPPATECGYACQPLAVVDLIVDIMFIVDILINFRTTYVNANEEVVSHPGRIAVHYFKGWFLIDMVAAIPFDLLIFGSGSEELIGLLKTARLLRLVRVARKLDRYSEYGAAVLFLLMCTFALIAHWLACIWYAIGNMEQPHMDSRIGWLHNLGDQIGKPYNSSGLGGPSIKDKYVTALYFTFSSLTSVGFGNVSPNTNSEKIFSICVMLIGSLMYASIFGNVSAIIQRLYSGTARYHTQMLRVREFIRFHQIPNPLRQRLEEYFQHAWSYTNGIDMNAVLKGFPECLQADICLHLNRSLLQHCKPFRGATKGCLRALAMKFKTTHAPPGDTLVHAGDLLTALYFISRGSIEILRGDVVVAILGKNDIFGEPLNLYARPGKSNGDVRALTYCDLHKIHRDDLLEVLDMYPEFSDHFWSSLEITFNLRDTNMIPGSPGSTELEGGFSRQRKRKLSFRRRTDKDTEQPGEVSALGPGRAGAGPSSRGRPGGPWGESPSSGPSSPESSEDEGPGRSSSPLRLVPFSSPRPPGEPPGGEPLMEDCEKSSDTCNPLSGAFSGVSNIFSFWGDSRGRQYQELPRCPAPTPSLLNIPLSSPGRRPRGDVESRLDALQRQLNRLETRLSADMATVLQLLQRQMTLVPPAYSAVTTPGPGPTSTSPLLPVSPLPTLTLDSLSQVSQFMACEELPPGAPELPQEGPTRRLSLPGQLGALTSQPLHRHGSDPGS
row,Compound,"hERG current change (%, negative = inhibition) at 10uM [%]"
1,CN(CCOc1ccc(Cl)cc1)C(=O)c1cc([N+](=O)[O-])ccc1N1CCOCC1,-66.7
2,COc1ccc(Cl)cc1NC(=O)CN1CCC(NC(=O)C2CC2)CC1,-52
3,COc1cc2cc(CN(C(=O)Nc3ccccc3)C3CCCC3)c(=O)[nH]c2cc1OC,-44.2
4,Cl.NS(=O)(=O)c1ccc(CCNCc2cccnc2)cc1,18.4
5,CCCCCc1ccc(OCCCC[n+]2ccc(C)cc2)c(CCCCC)c1.[Cl-],-77
6,COc1ccccc1C(=O)NCCC(=O)NC(C)c1ccc(-n2ccnc2)cc1 (centres unmarked),-17.1
7,OC(COc1ccc2c(c1)CCC2)CN1CCN(c2ccccc2F)CC1 (centres unmarked),-14.6
8,Cc1ccccc1CN1CCN(S(=O)(=O)c2ccc(Cl)s2)CC1,3.24
9,Cc1ccc(S(=O)(=O)N2CCN(C(=O)CN3CCN(C)CC3)C2)cc1,14.1
10,Cl.OC(COc1c(F)cc(Br)cc1F)CN1CCOCC1 (centres unmarked),2.28
11,COC(=O)c1ccc(C(=O)OC)c(NC(=O)C(C)(C)C)c1,20.7
12,CC(C)(C)NC(=O)/C=C/c1cccc(C(F)(F)F)c1,-8.66
13,O=C(c1cc2cc([N+](=O)[O-])ccc2oc1=O)N1CCN(C2CCCCC2)CC1,-72.5
14,Cc1ccc(N(CC(=O)Nc2ccc(F)cc2)S(=O)(=O)N2CCCC2)cc1,-27.1
15,Cc1cc(C(=O)OCC(=O)c2ccc3c(c2)NC(=O)CO3)c2ccccc2n1,18.8
16,CSc1ccccc1C(=O)NCCOc1cccc(C)c1,17.7
17,CCc1c(C)sc2nc3c(C(=O)N4CCOCC4)cc(C(=O)c4ccccc4O)cn3c(=O)c12,-10.7
18,Cc1ccc(C(=O)COC(=O)CCC(=O)NC2CCCCC2)cc1C,14.8
19,O=C(Nc1ccccc1Cl)c1sccc1-c1ccccc1,-2.39
20,CC(C)CNC(=O)CC(=O)NN=C1CCCC1,19.5
21,COCCCn1c(SCC(=O)Nc2ccc(C)cc2)nc2ccccc2c1=O,-2.1
22,CCc1nn2c(=O)cc(COC(=O)c3ccc(SC)cc3OC)nc2s1,-18.7
23,CC(C(=O)Nc1nccs1)c1ccc([N+](=O)[O-])cc1 (centres unmarked),-72

row,Compound,"hERG current change (%, negative = inhibition) at 10uM [%]"
1,COCCn1c(SCC(=O)N2CCC(C)CC2)nc2ccccc2c1=O,-62.8
2,CCN1/C(=C/c2ccc3ccccc3[n+]2CC)C=Cc2ccccc21.[Cl-],-82.5
3,Cc1ccc(C2(O)CN(c3ccccc3C)C3=[N+]2CCS3)cc1.[Br-] (centres unmarked),-28.1
4,COc1ccccc1NC(=S)N(Cc1ccco1)Cc1cc2cc(C)ccc2[nH]c1=O,3.67
5,CC(C)NC(=O)c1ccccc1NC(=O)Cc1ccc([N+](=O)[O-])cc1,-33.8
6,C/C(=N\NC(=O)CNc1cccc2ccccc12)c1ccc(Br)s1,6.57
7,CC(C)c1cccc(C(C)C)c1OC(=O)[C@H]1OC(C(C)(C)C)=C[C@@H]1c1ccccc1,-6.97
8,Cc1cccc(/C=N/NC(=O)CN2CCCCCCC2)c1,-45.9
9,Cc1cc(C)c2c(N)c3ccccc3nc2n1,-53.9
10,Cc1noc(C)c1CSc1nc2ccccc2s1,-10.1
11,Cc1ccccc1NC(=O)NCCCN1CCCC1,26.6
12,CCNc1nc(NC(C)C)nc(N(C#N)CCOc2ccccc2)n1,-26
13,COc1ccccc1C(=O)NCC1(c2ccccc2)CCCC1,1.65
14,C=CCNC(=O)C1CC2Cn3c(nc4cc(C)c(C)cc43)C2N1C (centres unmarked),-7.6
15,O=C(CN1CCN(CCC(=O)Nc2ccccc2F)CC1)Nc1ccc(Cl)cc1,-76.8
16,COCCNC(=O)C(c1ccc(F)cc1)N(C(=O)CCC(=O)Nc1ccccn1)c1cccc(C)c1 (centres unmarked),16.2
17,CCC(=O)NC(=S)Nc1ccc(N2CCOCC2)cc1,-2.62
18,O=C(COc1ccccc1)OC(C(=O)c1ccccc1)c1ccccc1 (centres unmarked),16.5
19,N=c1c(C(=O)NC2CCCC2)cc2c(=O)n3ccccc3nc2n1CCN1CCOCC1,-91.9
20,Cn1c(=O)c2c(nc(CN3CCN(C(=O)c4ccco4)CC3)n2CCCc2ccccc2)n(C)c1=O,-68.5
21,COc1cc(CNC(C)C)ccc1OCC(=O)Nc1cccc2ccccc12,-27.2
22,CC(OC(=O)CNC(=O)c1ccco1)C(=O)Nc1ccc(Cl)cn1 (centres unmarked),-11.4
23,CCOC(=O)C1CCCN(Cc2nc(N)nc(Nc3ccc(C)cc3)n2)C1 (centres unmarked),-69.5

row,Compound,"hERG current change (%, negative = inhibition) at 10uM [%]"
1,CCOc1cc(/C=C(\C#N)C(=O)NCc2cccnc2)ccc1O,-8.66
2,Cc1ccc(-c2ccc(=O)n(CC(=O)NCCN(CC(C)C)CC(C)C)n2)cc1,-16.3
3,CNc1ccccc1C(=O)OCC(=O)N(CCOC)c1c(N)n(CC(C)C)c(=O)[nH]c1=O,9.81
4,CC(=O)N1CCc2cc(Br)cc(S(=O)(=O)N3CCN(c4ccccn4)CC3)c21,10.7
5,Cc1cc(Cl)c(S(=O)(=O)N2CCN(c3ccccn3)CC2)cc1OCC(N)=O,17.6
6,O=C(CSc1ccc(-c2ccco2)nn1)Nc1ccc(F)cc1,-68.5
7,CCc1nnc(NC(=O)CSc2nnc(C(C)NC(=O)c3ccccc3F)n2C)s1 (centres unmarked),9.22
8,COc1ccc(OC)c(NC(=O)Nc2cc(C(=O)O)ccc2C)c1,13.1
9,O=C(CCC(=O)Nc1ccccc1Cl)N/N=C/c1ccccc1,16.5
10,CCCc1[nH]n(-c2nc3ccccc3s2)c(=O)c1C=NCC1CCCO1 (centres unmarked),-65.5
11,O=C(CCN1C(=O)/C(=C/c2cccc(Br)c2)SC1=S)NNC(=O)c1cccnc1,6.24
12,CCN1C(=C(C#N)C#N)C=Cc2cc(C)ccc21,15.7
13,Fc1ccc(CSc2ccc3nnc(-c4cccs4)n3n2)cc1,17.1
14,O=C(c1ccccc1)N1CCC(c2nc3c(nnn3Cc3ccco3)c(=O)[nH]2)CC1,-32.2
15,Cn1c(=O)cc(OCC(=O)NCCCN2CCN(Cc3ccccc3)CC2)c2ccccc21,-17.8
16,O=C(/C=C/c1cccs1)NC(=S)Nc1ccc(C(=O)O)cc1,6.78
17,O=C(COc1ccccc1)Nc1ccc(Cl)cc1C(=O)c1ccccc1,6.83
18,CS(=O)(=O)N(CC(=O)Nc1ccc(S(=O)(=O)N2CCOCC2)cc1)c1cccc(F)c1,-9.72
19,Cc1cc(C)n2nc(SCC(=O)c3cc(C)n(CC4CCCO4)c3C)nc2n1 (centres unmarked),1.05
20,Cc1nc2cc(NC(=O)N3CCCC3)ccc2n1C,-1.21
21,CC(C)C[C@H](NC(=O)c1nc[nH]c1C(=O)NC1CCN(C(=O)OC(C)(C)C)CC1)C(=O)OC(C)(C)C,-10.8
22,CC(C)(C)NS(=O)(=O)c1ccc(NC(=O)Cc2ccccc2[N+](=O)[O-])cc1,1.66
23,COc1ccc(NC(=O)CN(Cc2ccccc2)Cc2ccccc2)cc1S(N)(=O)=O,-36.7

row,Compound,"hERG current change (%, negative = inhibition) at 10uM [%]"
1,CCN(CC)S(=O)(=O)c1cccc(NC(=O)c2cccc(S(=O)(=O)N3CCCC3)c2)c1,-80.8
2,Cc1c(N/C(=N/S(=O)(=O)c2ccc(F)cc2)c2ccccc2)c(=O)n(-c2ccccc2)n1C,0.39
3,CCOc1ccccc1NC(=O)c1cc(C(=O)c2cc(OC)ccc2O)coc1=N,-20.3
4,COc1ccccc1S(=O)Cc1ccc(C(=O)NCCc2ccc(Cl)cc2)o1 (centres unmarked),-65.4
5,Cc1ccc(C)c(C2=CSC3=NS(=O)(=O)CCN23)c1,12.3
6,Cn1nc(C(=O)N2CCN(c3ccc([N+](=O)[O-])cc3)CC2)c2c1-c1ccccc1S(=O)(=O)C2,-31.4
7,CC(=O)N1CCN(c2cc(N3CCCC3)c(F)cc2[N+](=O)[O-])CC1,5.05
8,CC(C)c1cccc(OCCN2CCCC2)c1,5.18
9,Cc1ccccc1NC(=O)CSc1nnc(Cc2cccn2C)n1-c1ccc(F)cc1,-0.084
10,COc1cccc(/C=N/NC(=O)c2[nH]c(C)c(C(=O)N/N=C/c3cccc(OC)c3O)c2C)c1O,11.7
11,CCOc1ccc(CNC(=O)CCC(=O)N2Cc3ccccc3Oc3ncccc32)cc1,-51.1
12,CC1(C)C(c2ccccc2)=NC(c2cccnc2)=[N+]1[O-],14.8
13,COc1ccc(CC(=O)NNC(=O)CCc2ccccc2)cc1OC,14.8
14,Cc1ccc(CN2Cc3cccc4c3[C@@H](CC2=O)[C@H](O)[C@H](O)C4)cc1,19.6
15,O=C1[C@H]2[C@@H](c3ccc(Cl)cc3)N3C(=O)N(c4cccc(Cl)c4)C(=O)[C@@]3(Cc3ccccc3)[C@H]2C(=O)N1C1CCCCC1,-2.02
16,CCC1=Nc2cc(C(=O)O)ccc2Sc2ccccc21,21.2
17,COc1ccccc1N(CC(=O)N1CCCC1)S(=O)(=O)c1ccc(C)cc1,5.18
18,CCCCCCCN1CCC(=O)N([C@H](CO)CC(C)C)CC1,-63
19,COc1cccc(-c2noc(CCC(=O)NC3CCCC3)n2)c1,7.42
20,CCOC(=O)CSC1=N/C(=C\c2ccc(OC)c(OC)c2)C(=O)N1C,-69.7
21,CC(=O)N1CCN(CC(=O)Nc2ccc(C)c(F)c2)CC1.Cl,0.314
22,Nc1nc2ccc([N+](=O)[O-])cc2[nH]1,20.6
23,COc1ccc(Cn2c(=O)[nH]c3cc(C(=O)N4CCN(c5ccc(OC)cc5)CC4)ccc3c2=O)cc1,10.1
